The values that follow come from PubChem BioAssay AID651871 (Sanford-Burnham Center for Chemical Genomics, 2012).

Where “and” joins values, the source holds several entries; their conditions need not be identical. Identical values can stand only once.

This test relates to HL-1. Kind of test: cardiomyocyte survival under oxidative or metabolic stress – cell-based, panel, H9c2 and HL-1, ATP luminescence, set 2, SAR follow-up (AID 651871).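 Note: cells exposed to stressor for 2 h before ATP readout; reference of the scale not given here.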 The note with it: H9c2/HL-1 cardiomyocytes, 2-deoxyglucose stress, with 2-deoxyglucose; run 1, at 79 µM (top of the series).
In the case of `COc1ccc2c(c1OC)C(=O)N1c3ccccc3C(=O)N(Cc3cccc(Cl)c3Cl)C21` (stereo not drawn), the activity (protection/inhibition) was 41.2% and 40.9% and -9.68%. The figure for `COc1ccc2nc(-c3cc(OC)c(OC)c(OC)c3)cc(C(=O)NCC(=O)Nc3ccc(C(C)=O)cc3)c2c1` is 115%. For the compound `CCOC(=O)c1cccc(NC(=O)CNC(=O)c2cc(-c3cc(OC)c(OC)c(OC)c3)nc3ccccc23)c1`, the activity (protection/inhibition) worked out at 101%.
